Measurements from PubChem BioAssay (NCI).
Values joined by “and” are separate entries in the source; they are usually repeats but may differ in a detail not shown here. Identical values can stand only once. Compounds without any hit were thinned out: in the full panel of roughly 83,000, 20% have a hit.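 48-hour exposure, single concentration, 96-well plates; percent growth endpoint where 0 means no net growth. Active: below 10.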 Active and inactive are the calls of the source.

Legend:
Assay in all cases: NCI-60 one-dose screen, 48 h (100 = growth as untreated, 0 = no growth, -100 = all killed)
Conditions in all cases: 10 µM unless noted
EKVX NSCLC = system: EKVX NSCLC
SN12C renal = system: SN12C renal
UO-31 renal = system: UO-31 renal
TK-10 renal = system: TK-10 renal
ACHN renal = system: ACHN renal
A498 renal = system: A498 renal
CCRF-CEM leukemia = system: CCRF-CEM leukemia
MOLT-4 leukemia = system: MOLT-4 leukemia
SR leukemia = system: SR leukemia
RPMI-8226 leukemia = system: RPMI-8226 leukemia
OVCAR-8 ovarian = system: OVCAR-8 ovarian
OVCAR-5 ovarian = system: OVCAR-5 ovarian
OVCAR-4 ovarian = system: OVCAR-4 ovarian
SK-OV-3 ovarian = system: SK-OV-3 ovarian
IGROV1 ovarian = system: IGROV1 ovarian
OVCAR-3 ovarian = system: OVCAR-3 ovarian
NCI/ADR-RES ovarian = system: NCI/ADR-RES ovarian
HS 578T breast = system: HS 578T breast
CAKI-1 renal = system: CAKI-1 renal

Measured: growth

CCOC(C)=N
inactive: EKVX NSCLC 134% | SN12C renal 105% | UO-31 renal 107% | TK-10 renal 107% | ACHN renal 104% | A498 renal 120% | CCRF-CEM leukemia 98.6% | MOLT-4 leukemia 94.6% | SR leukemia 87.4% | RPMI-8226 leukemia 92.7% | OVCAR-8 ovarian 109% | OVCAR-5 ovarian 102% | OVCAR-4 ovarian 100% | SK-OV-3 ovarian 97% | IGROV1 ovarian 151% | OVCAR-3 ovarian 110% | NCI/ADR-RES ovarian 109%

CCN(CC)Cc1cc2[nH]c3c4ccc(Cl)cc4ncc3c2cc1OC
33.3% (inactive) and -1.1% (active): OVCAR-4 ovarian
active: SR leukemia -49.9% and -13.8% | RPMI-8226 leukemia -39.2%
inactive: EKVX NSCLC 83.5% and 75% | SN12C renal 72.9% and 78.8% | UO-31 renal 110% and 66.2% | TK-10 renal 123% and 89.8% | ACHN renal 83.7% and 73.4% | A498 renal 146% and 106% | MOLT-4 leukemia 40.4% | OVCAR-8 ovarian 83.2% and 80.6% | OVCAR-5 ovarian 98% and 98.6% | SK-OV-3 ovarian 83.8% and 105% | IGROV1 ovarian 293% and 63.1% | OVCAR-3 ovarian 87.5% | NCI/ADR-RES ovarian 78.1% and 102%
-7.12% (active) and 99.3% (inactive): HS 578T breast
-21.5% (active) and 61% (inactive): CCRF-CEM leukemia

Cc1ccc2cccc([N+](=O)[O-])c2n1
inactive: EKVX NSCLC 114% | SN12C renal 98.8% and 100% | TK-10 renal 109% and 111% | ACHN renal 105% and 96.9% | CAKI-1 renal 96.5% and 95.6% | A498 renal 117% and 109% | CCRF-CEM leukemia 108% and 95.3% | MOLT-4 leukemia 88.5% and 89.3% | SR leukemia 97.7% and 94% | RPMI-8226 leukemia 111% and 92.8% | OVCAR-8 ovarian 101% and 108% | OVCAR-5 ovarian 104% and 101% | OVCAR-4 ovarian 128% and 103% | SK-OV-3 ovarian 102% and 100% | OVCAR-3 ovarian 111% and 110% | HS 578T breast 111% and 109% | NCI/ADR-RES ovarian 113% and 102%

COc1ccc([N+](=O)[O-])cc1OC
inactive: EKVX NSCLC 98.6% and 102% | SN12C renal 99.6% and 108% | UO-31 renal 76.2% and 99.1% | TK-10 renal 98.9% and 108% | ACHN renal 99% and 93.5% | A498 renal 73.1% and 128% | CCRF-CEM leukemia 89.6% and 102% | MOLT-4 leukemia 91.2% and 104% | SR leukemia 89.4% and 108% | RPMI-8226 leukemia 106% | OVCAR-8 ovarian 89.6% and 94.5% | OVCAR-5 ovarian 101% and 98.3% | OVCAR-4 ovarian 104% | SK-OV-3 ovarian 114% and 119% | IGROV1 ovarian 111% and 109% | OVCAR-3 ovarian 113% and 114% | HS 578T breast 112% and 132% | NCI/ADR-RES ovarian 102% and 104%

CC1(C)CC(=O)NC1=O
inactive: EKVX NSCLC 103% | SN12C renal 101% | UO-31 renal 87.1% | TK-10 renal 91.8% | ACHN renal 98.2% | CAKI-1 renal 93.5% | CCRF-CEM leukemia 95.6% | MOLT-4 leukemia 107% | SR leukemia 95.9% | RPMI-8226 leukemia 108% | OVCAR-8 ovarian 98.9% | OVCAR-5 ovarian 94.8% | OVCAR-4 ovarian 102% | OVCAR-3 ovarian 103% | HS 578T breast 112% | NCI/ADR-RES ovarian 103%

CCCCNC(=O)c1ccccc1C
inactive: EKVX NSCLC 94.9% | SN12C renal 98.5% | TK-10 renal 97.5% | ACHN renal 104% | CAKI-1 renal 96.5% | A498 renal 126% | CCRF-CEM leukemia 99.7% | MOLT-4 leukemia 98.5% | SR leukemia 85.3% | RPMI-8226 leukemia 99.7% | OVCAR-8 ovarian 107% | OVCAR-5 ovarian 94.4% | OVCAR-4 ovarian 104% | SK-OV-3 ovarian 97.3% | IGROV1 ovarian 96.2% | OVCAR-3 ovarian 105% | HS 578T breast 104% | NCI/ADR-RES ovarian 99.3%

O=C1c2cccnc2-c2ncccc21
inactive: EKVX NSCLC 99.6% [100 µM] | SN12C renal 108% [100 µM] | UO-31 renal 97.1% [100 µM] | TK-10 renal 97.1% [100 µM] | ACHN renal 112% [100 µM] | A498 renal 103% [100 µM] | CCRF-CEM leukemia 106% [100 µM] | MOLT-4 leukemia 117% [100 µM] | SR leukemia 120% [100 µM] | RPMI-8226 leukemia 99.8% [100 µM] | OVCAR-8 ovarian 106% [100 µM] | OVCAR-5 ovarian 122% [100 µM] | OVCAR-4 ovarian 109% [100 µM] | SK-OV-3 ovarian 107% [100 µM] | IGROV1 ovarian 113% [100 µM] | OVCAR-3 ovarian 110% [100 µM] | NCI/ADR-RES ovarian 102% [100 µM]

ON=C(C1CCCCC1)C1CCCCC1
inactive: EKVX NSCLC 97.8% | SN12C renal 99.9% | UO-31 renal 89.3% | TK-10 renal 90.2% | ACHN renal 101% | A498 renal 94.7% | CCRF-CEM leukemia 99.8% | MOLT-4 leukemia 114% | SR leukemia 97.2% | RPMI-8226 leukemia 105% | OVCAR-8 ovarian 107% | OVCAR-5 ovarian 89.5% | OVCAR-4 ovarian 107% | SK-OV-3 ovarian 106% | IGROV1 ovarian 102% | OVCAR-3 ovarian 105% | NCI/ADR-RES ovarian 103%

O=C1CCC(=O)N1CC1CC2CCC1C2 (configuration not stated)
-56.3% (active) and 84% (inactive): SK-OV-3 ovarian
inactive: EKVX NSCLC 99% and 83.1% | SN12C renal 94% and 82.3% | UO-31 renal 101% and 95.5% | TK-10 renal 94.4% and 83.7% | ACHN renal 100% and 92.2% | CAKI-1 renal 67.2% and 91.1% | A498 renal 119% and 103% | CCRF-CEM leukemia 95.1% and 104% | MOLT-4 leukemia 54.1% and 111% | SR leukemia 84.7% and 78.9% | RPMI-8226 leukemia 71.3% and 114% | OVCAR-8 ovarian 98.8% and 96.1% | OVCAR-5 ovarian 93.8% and 90.8% | OVCAR-4 ovarian 91.1% and 97.4% | IGROV1 ovarian 105% and 107% | OVCAR-3 ovarian 106% and 101% | HS 578T breast 115% and 102% | NCI/ADR-RES ovarian 110% and 104%

COc1cc([C@@H]2c3cc4c(cc3[C@H](O)[C@H]3COC(=O)[C@@H]23)OCO4)cc(OC)c1OC
17.4% (inactive) and 0.767% (active): CCRF-CEM leukemia
25.8% (inactive) and -19.7% (active): RPMI-8226 leukemia
13.5% (inactive) and 4.58% (active): MOLT-4 leukemia
active: A498 renal -5.77% and -29.6% | SR leukemia 6.02% and -8.59% | IGROV1 ovarian -2.37% and -41.6% | NCI/ADR-RES ovarian 5.58% and -30.9%
29% (inactive) and -49.9% (active): OVCAR-3 ovarian
22.9% (inactive) and 8.72% (active): CAKI-1 renal
inactive: EKVX NSCLC 28.6% and 35.4% | SN12C renal 20.6% and 33% | UO-31 renal 23.3% and 36.9% | TK-10 renal 21.1% and 69.2% | ACHN renal 25.2% and 31.8% | OVCAR-8 ovarian 11.5% and 18.9% | OVCAR-5 ovarian 24.3% and 30.4% | OVCAR-4 ovarian 34.2% and 35.6%
33% (inactive) and 3.05% (active): SK-OV-3 ovarian

CC(NC(=O)CCl)c1ccccc1 (configuration not stated)
inactive: EKVX NSCLC 99% | SN12C renal 110% | UO-31 renal 98.8% | TK-10 renal 98.8% | ACHN renal 106% | CAKI-1 renal 101% | A498 renal 83.9% | MOLT-4 leukemia 101% | SR leukemia 99.2% | RPMI-8226 leukemia 107% | OVCAR-8 ovarian 105% | OVCAR-5 ovarian 109% | OVCAR-4 ovarian 98.7% | SK-OV-3 ovarian 102% | IGROV1 ovarian 104% | OVCAR-3 ovarian 102% | HS 578T breast 92.5% | NCI/ADR-RES ovarian 104%

CC1(CO)CCCC1NCCNC1CCCC1(C)CO (configuration not stated)
inactive: EKVX NSCLC 101% | SN12C renal 98% and 103% | UO-31 renal 105% and 86% | TK-10 renal 108% | ACHN renal 105% and 100% | CAKI-1 renal 99.5% and 92.3% | MOLT-4 leukemia 115% and 104% | SR leukemia 95.9% | RPMI-8226 leukemia 102% and 97% | OVCAR-8 ovarian 97.8% and 102% | OVCAR-5 ovarian 110% and 98.9% | OVCAR-4 ovarian 90.4% and 101% | SK-OV-3 ovarian 111% and 101% | OVCAR-3 ovarian 128% and 112% | HS 578T breast 112% and 106% | NCI/ADR-RES ovarian 105% and 107%

Cn1c(N)c(N=O)c(=O)n(C)c1=O
inactive: EKVX NSCLC 97.4% and 95.9% | SN12C renal 109% and 93.8% | UO-31 renal 82% and 92.5% | TK-10 renal 120% and 92.8% | ACHN renal 109% | CAKI-1 renal 102% | A498 renal 99% and 78% | CCRF-CEM leukemia 106% and 116% | MOLT-4 leukemia 93.9% and 117% | SR leukemia 92.4% and 91.7% | RPMI-8226 leukemia 104% and 116% | OVCAR-8 ovarian 96.8% and 104% | OVCAR-5 ovarian 111% and 104% | OVCAR-4 ovarian 111% and 103% | SK-OV-3 ovarian 111% and 118% | IGROV1 ovarian 105% | OVCAR-3 ovarian 109% and 90.7% | NCI/ADR-RES ovarian 97.6%
